Most compounds without a hit are left out; they make up all but 3.2% or so of the library.
PHOSPHO1 block – PHOSPHO1 (human) inhibition; Q8TCT1; recombinant PHOSPHO1, absorbance phosphatase assay; inhibition, % at 13.3 µM; 290,000 tested, 1.1% active; in the data active = inhibition above about 60%
HDAC3 inh – human HDAC3 inhibition; recombinant HDAC3, fluorogenic peptide/trypsin coupled, fluorescence; inhibition, % at 8.3 µM; 320,000 tested, 0.15% active; AID 2718; in the data active = inhibition above about 26%, passing the limit was not always enough; inconclusive = no clear call, values can overlap the other calls
CHT block – inhibits the human high affinity choline transporter. Q9GZV3. 310,000 tested, 0.86% active. CHT-expressing cells, membrane potential dye, choline response; stronger effect = lower value. B-score at 10 µM. AID 488975;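 active = B-score over 3 SD under the library average, and starting fluorescence ratio not unusually high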;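 also: choline stimulus applied at its EC90 after an EC20 pre-addition; B-score computed on integrated fluorescence ratio after choline addition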
Target sequence (Q9GZV3 whole entry, looked up): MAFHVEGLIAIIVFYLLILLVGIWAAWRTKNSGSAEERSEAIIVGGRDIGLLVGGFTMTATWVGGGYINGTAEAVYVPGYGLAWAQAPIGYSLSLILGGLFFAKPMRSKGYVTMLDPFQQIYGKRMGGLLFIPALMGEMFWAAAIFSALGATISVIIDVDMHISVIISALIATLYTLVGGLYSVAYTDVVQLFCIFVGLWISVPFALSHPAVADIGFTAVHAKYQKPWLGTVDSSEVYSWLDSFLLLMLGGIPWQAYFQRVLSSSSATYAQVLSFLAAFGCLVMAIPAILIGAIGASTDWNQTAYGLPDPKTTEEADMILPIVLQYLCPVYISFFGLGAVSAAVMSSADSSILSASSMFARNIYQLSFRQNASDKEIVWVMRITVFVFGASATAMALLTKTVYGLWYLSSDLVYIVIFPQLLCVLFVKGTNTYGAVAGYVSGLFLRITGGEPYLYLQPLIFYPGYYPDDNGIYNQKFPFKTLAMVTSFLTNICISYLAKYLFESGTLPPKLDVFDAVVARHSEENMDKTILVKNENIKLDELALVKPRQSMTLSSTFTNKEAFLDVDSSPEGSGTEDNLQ
TMEM16A act – mouse TMEM16A channel activation, primary screen; Q8BHY3; HEK293 TMEM16A/YFP-H148Q/I152L, iodide quench fluorescence; stronger effect = lower value; B-score at 10 µM; 340,000 tested, 0.3% active;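 active = fluorescence-ratio B-score plate-corrected deviation score at least 3 library SD below zero, with starting fluorescence score within 5 deviations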;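 also: channel opened by trigger with iodide after compound preincubation; score built on the fluorescence ratio of max minus min over baseline; more negative score means more quench and so TMEM16A activation or potentiation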
CHT allo act – allosterically activates the human high affinity choline transporter; Q9GZV3; CHT-expressing cells, membrane potential dye, choline EC20; stronger effect = higher value; LV-AA mutant CHT in HEK293 cells; B-score at 10 µM; 310,000 tested, 0.49% active; AID 488977;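 active = initial fluorescence not abnormally high and integrated response B-score, plate-corrected, over 3 SD above library mean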
ANO1 block – mouse TMEM16A channel inhibition, primary screen | normalized B-score (activity score, 25-100; higher = stronger inhibition) at 10 µM | HEK293 TMEM16A/YFP iodide influx fluorescence, ionomycin | 310,000 tested, 1.2% active | Q8BHY3;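 active = ratio plate-corrected score three or more library SD toward inhibition, starting fluorescence score within five deviations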;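 also: score derived from kinetic fluorescence span divided by baseline fluorescence per well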
* marks the source's active call; other numbers are inactive results.

`COc1ccc(C(=O)n2cc(C(=O)c3cc(C)ccc3O)cn2)cc1` gave PHOSPHO1 block 0, HDAC3 inh 37*, CHT block inactive, TMEM16A act inactive, CHT allo act inactive and ANO1 block inactive.
Cc1ccc2occ(/C=N/NC(=O)c3ccc(O)cc3)c(=O)c2c1 was read as PHOSPHO1 block 16, HDAC3 inh 82*, CHT block inactive, TMEM16A act inactive, CHT allo act inactive and ANO1 block inactive.
Screening Cc1ccccc1N1C(=O)CC(Sc2nnc(-c3ccccc3)o2)C1=O (stereo not drawn) returned PHOSPHO1 block 81*, HDAC3 inh -6, CHT block inactive, TMEM16A act inactive, CHT allo act inactive and ANO1 block inactive.
COc1ccccc1CNC(=O)c1ccccc1C(=O)NC(C)(C)C(=O)NCc1ccccc1OC was read as PHOSPHO1 block 18, HDAC3 inh 14, CHT block inactive, TMEM16A act inactive, CHT allo act inactive and ANO1 block inactive.
Screening CC(C)[C@H](NC(=O)c1ccco1)C(=O)OCC(=O)Nc1cccc(F)c1 returned PHOSPHO1 block -2, HDAC3 inh 9, CHT block inactive, TMEM16A act -41*, CHT allo act inactive and ANO1 block inactive.
CCn1cc(/C=C/C(=O)c2ccc(O)cc2)c(C)n1 was read as PHOSPHO1 block 60*, HDAC3 inh 1, CHT block inactive, TMEM16A act inactive, CHT allo act inactive and ANO1 block inactive.
For CSc1ccccc1NC(=O)CN(C)Cc1ccc(Br)cc1 the results were PHOSPHO1 block -10, CHT block inactive, TMEM16A act inactive, CHT allo act inactive and ANO1 block inactive.
`COCCCn1c(=NC(=O)c2ccncc2)c(C#N)cc2c(=O)n3cccc(C)c3nc21` gave PHOSPHO1 block 4, HDAC3 inh -84, CHT block inactive, TMEM16A act inactive, CHT allo act inactive and ANO1 block inactive.
For CCOc1ccc(S(=O)(=O)N2CCN=C2c2ccccc2)cc1 the results were PHOSPHO1 block 43, HDAC3 inh -4, CHT block inactive, TMEM16A act inactive, CHT allo act inactive and ANO1 block inactive.
`O=[N+]([O-])c1ccc(N2CCCCCC2)c(S(=O)(=O)N2CCCCC2)c1` gave PHOSPHO1 block 17, HDAC3 inh 9, CHT block inactive, TMEM16A act inactive, CHT allo act inactive and ANO1 block inactive.
Screening C(=C\c1ccccc1)/CSc1nnc(-c2ccccc2)n1Cc1ccco1 returned PHOSPHO1 block 80*, HDAC3 inh 6, CHT block inactive, TMEM16A act inactive, CHT allo act inactive and ANO1 block inactive.
O=C1N[C@@H](c2ccccc2)COC(=O)[C@H](Cc2ccc(F)cc2)C/C=C\C[C@H]1CC(=O)N(CCO)Cc1ccccc1 was read as TMEM16A act inactive.
`Cc1ccc2cccnc2c1NC(=S)NC(=O)c1ccccc1` gave PHOSPHO1 block 69*, HDAC3 inh 1, CHT block inactive, TMEM16A act inactive, CHT allo act inactive and ANO1 block inactive.
Screening COCCn1c(=O)[nH]c2cc(C(=O)N3CCN(c4cc(C)ccc4C)CC3)ccc2c1=O returned PHOSPHO1 block 35, HDAC3 inh -4, CHT block inactive, TMEM16A act inactive, CHT allo act inactive and ANO1 block inactive.
Cc1nn(C)c(C)c1-c1c(C#N)c(N)nc2c1CCCCCC2 was read as PHOSPHO1 block 18, HDAC3 inh -21, CHT block inactive, TMEM16A act -6.1*, CHT allo act inactive and ANO1 block inactive.
CCOC(=O)CN1NC2(CCCCC2)NC1=S was read as PHOSPHO1 block 100*, HDAC3 inh 4, CHT block inactive, TMEM16A act inactive, CHT allo act inactive and ANO1 block inactive.
For O=C(NNC(=S)NC(=O)c1cccc([N+](=O)[O-])c1)c1ccc(Br)cc1 the results were PHOSPHO1 block 18, CHT block inactive, TMEM16A act inactive, CHT allo act inactive and ANO1 block 100*.
Screening Cc1ccccc1NC(=O)Cc1nc(COC(=O)c2ccccn2)cs1 returned HDAC3 inh 4, CHT block inactive, TMEM16A act inactive, CHT allo act inactive and ANO1 block inactive.
Cc1scc(C(=O)N2CCN(c3ccc(Cl)cc3)CC2)c1C was read as PHOSPHO1 block 13, HDAC3 inh 1, CHT block inactive, TMEM16A act inactive, CHT allo act inactive and ANO1 block inactive.
`Cc1ccc(NC(=O)NCC2CCN(Cc3cccc(Cl)c3)CC2)cc1Cl` gave PHOSPHO1 block 45, HDAC3 inh 3, CHT block inactive, TMEM16A act inactive, CHT allo act inactive and ANO1 block inactive.
Cc1ccnc(NC(=O)CSc2cc(=O)n(C)c3ccccc23)c1 was read as PHOSPHO1 block 63*, HDAC3 inh 0, CHT block inactive, TMEM16A act inactive, CHT allo act inactive and ANO1 block inactive.
COc1ccccc1-c1ccc(SCc2cccc(C)c2)nn1 was read as PHOSPHO1 block 34, HDAC3 inh 0, CHT block inactive, TMEM16A act inactive, CHT allo act inactive and ANO1 block 100*.
For CN(CCO)c1cc(NCCCN2CCC(Cc3ccccc3)CC2)c2nonc2c1[N+](=O)[O-] the results were PHOSPHO1 block -37, HDAC3 inh 0, CHT block inactive, TMEM16A act inactive, CHT allo act inactive and ANO1 block inactive.
`O=C(O)c1cc2ncc(-c3[nH]ncc3[N+](=O)[O-])cn2n1` gave PHOSPHO1 block -15, HDAC3 inh 1, CHT block inactive, TMEM16A act inactive, CHT allo act inactive and ANO1 block inactive.
For CCCn1cnc2cc(NCc3cccs3)ccc21 the results were PHOSPHO1 block 27, HDAC3 inh -1, CHT block inactive, TMEM16A act inactive, CHT allo act inactive and ANO1 block inactive.
`C=C1c2cc3c(cc2NC(=S)N1Cc1ccccc1)OCO3` gave PHOSPHO1 block 70*, HDAC3 inh -1, CHT block inactive, TMEM16A act inactive, CHT allo act inactive and ANO1 block inactive.

Compound activity deposited in PubChem by several laboratories.
